High-throughput results: PubChem, Broad Institute
The list is not random: actives were taken first. Their share in the collection is about 2.9%.
PvdQ inh – P. aeruginosa PvdQ acylase inhibition; AID 488965; inhibition, % at 10 µM; 340,000 tested, 0.063% active; purified PvdQ acylase, fluorescence plate reader; in the data active = inhibition above about 30%, passing the limit was not always enough; inconclusive = no clear call, values can overlap the other calls;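 also: 0% = vehicle neutral wells and 100% = reference inhibitor wells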
Vif inh – inhibitors of HIV Vif. HEK293T cells, Vif self-association by quenched fluorescence, imaging, 24 h. inhibition, % at 7.49 µM. 340,000 tested, 0.35% active; in the data active = inhibition above about 50%, passing the limit was not always enough; inconclusive = no clear call, values can overlap the other calls; inactive = below about 31%
esBAF inh – blocks esBAF chromatin remodeling in mouse ES cells | Bmi1-luciferase knock-in reporter, 24 h; 100% = twice the neutral-well signal | reporter increase, % at 12.5 µM | 350,000 tested, 2% active | AID 602393; in the data active = activation above about 40%; inconclusive = no clear call, values can overlap the other calls;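 also: 0% = median of the plate's neutral control wells and 100% = double that signal; a rise in the Bmi1 reporter signal indicates esBAF inhibition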
MITF act – MITF TRPM1 promoter activation in melanoma cells; SK-MEL-5 TRPM1-promoter luciferase, 24 h; % of positive control, neutral wells = 0; activation, % at 12.5 µM; 300,000 tested, 0.75% active; AID 588334;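 active = mean activation of at least 80% with every replicate also reaching 80%; inconclusive = mean reaches 80% but some replicate falls short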;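 also: 0% = neutral control wells and 100% = parthenolide positive control wells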
Wnt bcat act – activators of Wnt/beta-catenin signaling | AID 743398 | 300,000 tested, 1.2% active | activation, % at 9.35 µM | Wnt/beta-catenin reporter cell assay, activator, plate reader; in the data active = activation above about 30%, passing the limit was not always enough; inconclusive = no clear call, values can overlap the other calls;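 also: 0% = neutral control wells and 100% = positive control wells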
N-glyco inh – blocks N-linked glycosylation in D54 reporter cells | D54 ERlucT glycosylation luciferase reporter, 24 h; percent of 100 nM tunicamycin response | AID 588692 | 360,000 tested, 0.23% active | reporter increase, % at 12.5 µM;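 active = mean luciferase reporter signal, scaled so untreated is 0 and the glycosylation-blocking control 100, at or above a set limit in every replicate; inconclusive = mean reaches the limit but not every replicate does; inactive = mean below the limit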;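 also: luciferase carries N-glycosylation sites so blocking glycosylation raises the light; 0% = median of neutral control wells and 100% = median of 100 nM tunicamycin wells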
* marks the source's active call; other numbers are inactive results; ? = inconclusive; · = not tested or not shown; + = active, no number.

SMILES	PvdQ inh	Vif inh	esBAF inh	MITF act	Wnt bcat act	N-glyco inh
CO[C@@H]1CN(C)C(=O)c2ccc(NC(C)=O)cc2OC[C@H](C)N(Cc2cc(F)ccc2F)C[C@H]1C	·	·	-2	·	·	·
c1cncc(-c2nc3c(ccc4ccccc43)[nH]2)c1	-7	-32	52*	13	13	6
O=C(Cc1ccccc1[N+](=O)[O-])NCc1ccc(Cl)cc1	-13	2	·	29	·	1
Oc1sc(C=Nc2ccc(F)cc2)c2ccccc12	-9	10	28	29	42*	0
O=C(COc1ccccc1)OCC(=O)c1ccc(S(=O)(=O)N2CCCCC2)cc1	40*	-4	0	3	-2	-1
C[C@H]1CN([C@@H](C)CO)C(=O)c2cc(NC(=O)C3CCCCC3)ccc2O[C@@H]1CN(C)C(=O)Nc1cccc2ccccc12	·	·	-1	·	·	·
CCOC(=O)COc1ccc(S(=O)(=O)c2ccc(OCC(=O)OCC)cc2)cc1	4	120*	3	-4	0	4
O=C(Cc1cccs1)NCc1cccc(CNC(=O)Cc2cccs2)c1	-9	3	-6	18	-1	-1
CCOC(=O)c1sc(=NC(=O)c2cccc(C)c2)n(C)c1C	-13	-3	·	49	14	1
Cc1cccc(C(=O)Nc2ccc3c(c2)ncn3C)c1	11	1	2	125*	22	-6
C=CCC1(CC=C)CCCN1C(=O)C1CCC(=O)N(CCc2ccc(OC)cc2)C1 (stereo not drawn)	-15	-3	69*	48	20	-3
CN(C)C(=S)Nc1ccc2c(c1)OCO2	-13	0	·	9	2	1
COc1ccc(-c2ccc3c(c2)[C@@H]2[C@@H](CCN2C(=O)Nc2ccccc2OC)[C@@H](CO)N3C)cc1	·	·	-4	·	·	·
O=C(Cn1cnc2c(NCc3ccccc3)ncnc21)NCC1CCCO1 (stereo not drawn)	-1	·	-9	8	-1	-1
O=C(CCCCCn1c(=S)[nH]c2ccc(N3CCOCC3)cc2c1=O)NCc1ccccc1Cl	-3	+	3	-19	-4	-3
C[C@@H]1CCCCO[C@@H](CN(C)S(=O)(=O)c2cccs2)[C@H](C)CN([C@H](C)CO)C(=O)c2cc(NC(=O)Nc3cccc4ccccc34)ccc2O1	·	·	-2	·	·	·
CCOC(=O)C1CCCN(Cc2ccc(OC)cc2OC)C1 (stereo not drawn)	20	55*	-3	·	·	1
O=C(Cc1ccc(Cl)cc1)c1ccc(O)cc1	-8	1	·	73	1	2
CC(C)NC(=O)Nc1ccc2c(c1)C(=O)N([C@@H](C)CO)C[C@H](C)[C@H](CN(C)S(=O)(=O)c1ccc(F)cc1)OCCCC[C@H](C)O2	·	·	-3	·	·	·
Cc1noc(C)c1NC(=O)NCC[C@H]1CC[C@H](NC(=O)Nc2cccc(Cl)c2)[C@@H](CO)O1	·	·	2	·	·	·
CO[C@H]1CN(C)C(=O)c2ccc(NC(=O)c3ccccc3F)cc2OC[C@@H](C)N(C(=O)c2ccccc2F)C[C@H]1C	·	·	17	·	·	·
Cc1cccc(N=NC(=S)NNc2cccc(C)c2)c1	-6	10	52*	39	-3	-4
COc1ccc(NC(=O)Nc2ccc3c(c2)[C@@H]2C[C@@H](CC(=O)N4CCN(C)CC4)O[C@H](CO)[C@@H]2O3)cc1	·	·	-3	·	·	·
Cc1ccc(C2NNC(=O)C2NC(=O)c2ccccc2)cc1 (stereo not drawn)	-11	2	51*	34	·	-1
CCCNC(=O)N1[C@@H]2c3ccc(-c4ccccc4OC)c(=O)n3C[C@H]1[C@H](CO)[C@H]2C(=O)NCC	·	·	-4	·	·	·
SMILES	PvdQ inh	Vif inh	esBAF inh	MITF act	Wnt bcat act	N-glyco inh
C[C@@H]1CN([C@H](C)CO)C(=O)Cc2cc(NC(=O)NC3CCCCC3)ccc2O[C@@H]1CN(C)C(=O)Nc1ccccc1	·	·	12	·	·	·
O=C(Cc1cccs1)NCc1ccc(Cl)cc1Cl	5	4	66*	·	27	-2
Cc1cccc(OCCCn2c(=O)oc3ccccc32)c1	-4	-5	48*	70	15	-1
O=C(Nc1cccc(O)c1)c1cc(-c2ccccc2Cl)on1	-8	0	-8	·	2	-15
C[C@H]1CCCCO[C@@H](CN(C)Cc2ccc(C(=O)O)cc2)[C@@H](C)CN([C@@H](C)CO)C(=O)c2cc(NS(=O)(=O)c3ccccc3)ccc2O1	·	·	-1	·	·	·
COc1ccc(CCNC(=O)C2CC(c3ccccc3[N+](=O)[O-])=NO2)cc1 (stereo not drawn)	-11	6	45*	56	29	0
O=C(O)C[C@@H]1CC[C@H](NC(=O)Nc2cc(F)ccc2F)[C@@H](CO)O1	·	·	-2	·	·	·
COc1cccc(NC(=O)c2c(C)nn(-c3ccccc3)c2Cl)c1	-8	-5	50*	·	15	3
C[C@@H]1CCCCO[C@@H](CN(C)S(=O)(=O)c2cn(C)cn2)[C@H](C)CN([C@H](C)CO)C(=O)c2cc(NC(=O)Nc3ccc4c(c3)OCO4)ccc2O1	·	·	60*	·	·	·
CCCNC(=O)N1C[C@@H](C)[C@@H](OC)CN(C)C(=O)c2ccc(NC(C)=O)cc2OC[C@H]1C	·	·	0	·	·	·
CCOc1ccc(-c2c(C(=O)N/N=C/c3ccc(C)cc3)nnn2-c2nonc2N)cc1	-6	-1	6	·	1	3
Cc1noc(C)c1NC(=O)Nc1ccc2c(c1)C(=O)N([C@@H](C)CO)C[C@@H](C)[C@@H](CN(C)C(=O)C1CCCCC1)OCCCC[C@@H](C)O2	·	·	4	·	·	·
CCOc1ccc(-c2c(C(=O)N/N=C/c3ccccc3)nnn2-c2nonc2N)cc1	-11	-1	1	·	34*	0
O=c1[nH]c(CSc2ccccn2)nc2c1cnn2-c1ccccc1	3	2	·	32	10	0
Cn1c(COc2ccc(C(=O)O)cc2)nc2ccccc21	3	-1	4	-16	-2	-1
COc1ccc(S(=O)(=O)N(C)C[C@@H]2Oc3ccc(NC(=O)Cc4ccccc4)cc3CC(=O)N([C@H](C)CO)C[C@H]2C)cc1	·	·	-1	·	·	·
COc1ccc(NC(=O)N(C)C[C@H]2Oc3cc(-c4cccc(C(=O)N(C)C)c4)ccc3S(=O)(=O)N([C@@H](C)CO)C[C@H]2C)cc1	·	·	-3	·	·	·
Cc1noc(/C=C/c2ccccn2)c1[N+](=O)[O-]	-16	18	48*	·	0	-3
Cc1cccc(-c2cc(N)n(-c3ccccc3)n2)c1	-8	-3	54*	87*	-1	-8
COc1cccc(NC(=O)C2Cc3ccccc3CN2C(=O)c2ccco2)c1 (stereo not drawn)	-8	2	57*	5	4	-2
Cc1c(C(=O)Nc2ccc3c(c2)CCC3)cccc1[N+](=O)[O-]	-11	-11	82*	92*	15	0
NC(=O)c1ccccc1OCC(=O)Nc1ccc(Cl)c(Cl)c1	-15	-6	·	64	40*	-14
CC(C)NC(=O)N(C)C[C@@H]1Oc2cc(C#CCN(C)C)ccc2S(=O)(=O)N([C@@H](C)CO)C[C@H]1C	·	·	0	·	·	·
COc1ccc(C2CC(c3ccc4ccccc4c3)=NN2C(=O)CN2CCC(C(N)=O)CC2)cc1 (stereo not drawn)	-12	14	48*	78	-2	1
O=C(Nc1cccc(NC(=O)c2cc([N+](=O)[O-])ccc2Cl)n1)c1cc([N+](=O)[O-])ccc1Cl	-2	58*	·	·	·	-8
CC(C)(C)c1ccc(-c2nnc(N)o2)cc1	-18	1	58*	32	42*	-1
